Experimental data published in PubChem BioAssay AID602229 (The Scripps Research Institute Molecular Screening Center, 2012).
Among all 360,000 compounds or so, about 1,300 (0.36%) were called active. This excerpt belongs to a sample that is enriched for actives. Unmarked numbers belong to inactive results.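 Rule for the calls: active = inhibition above the mean of all tested compounds plus 3 SD (cut at about 70% in these data); inactive = the rest.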

molecular target: Photoreceptor-specific nuclear receptor (Homo sapiens) (UniProt Q9Y5X4); test: NR2E3 agonists in two-hybrid cells, primary screen, cell-based, luminescence, CHO-S, Gal4-NCOR/VP16-NR2E3 (AID 602229); conditions: luciferase, at 3.98 µM, stronger effect = higher value;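 note: 0% = DMSO with NR2E3 transfected cells and 100% = cells lacking NR2E3 construct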
Sequence (Q9Y5X4 whole entry, looked up, the tested form may be a part): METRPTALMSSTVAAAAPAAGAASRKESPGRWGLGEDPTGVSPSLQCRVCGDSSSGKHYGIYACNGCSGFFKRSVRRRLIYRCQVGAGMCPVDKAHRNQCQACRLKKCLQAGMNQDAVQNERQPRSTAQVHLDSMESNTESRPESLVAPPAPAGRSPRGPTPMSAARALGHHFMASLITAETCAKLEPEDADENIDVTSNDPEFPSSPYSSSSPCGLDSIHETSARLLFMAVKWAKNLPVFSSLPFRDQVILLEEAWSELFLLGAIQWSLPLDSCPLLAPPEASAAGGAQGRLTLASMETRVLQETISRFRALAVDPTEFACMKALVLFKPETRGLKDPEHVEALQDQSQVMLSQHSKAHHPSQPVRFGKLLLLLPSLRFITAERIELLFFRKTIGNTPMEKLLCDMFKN

Going from `CN(C)c1ccc(NC(=S)N(CCc2ccccc2)C2CC(=O)N(c3c(Cl)cccc3Cl)C2=O)cc1` (stereo not drawn) to `CC(=O)Nc1ccc(S(=O)(=O)NCC(=O)OCc2cc(=O)oc3ccc4ccccc4c23)cc1`, the inhibition of corepressor binding falls from 0.55% to -8.3%.

Compared with `COc1ccc(-c2ccc(C(=O)NC(C)C)c3occc23)c(C)c1`, `COc1cccc(NS(=O)(=O)c2ccc(-c3coc(C)n3)cc2)c1` is higher in inhibition of corepressor binding: 15.3% for the first, 50.6% for the second.

First: COc1ccc(CCNC(=O)CC2SC(=Nc3cc(C)cc(C)c3)NC2=O)cc1OC (stereo not drawn)
Second: COc1ccc(NC(=O)CC2SC(N3CCCCC3)=NC2=O)cc1OC (stereo not drawn)
The inhibition of corepressor binding of the first is lower: -33.4% for the first, 8.6% for the second.

First: CCCOc1ccc(Cc2c(O)nc(SC)[nH]c2=O)cc1C
Second: CCCc1cc(=O)[nH]c(SCc2ccc(C#N)cc2)n1
The inhibition of corepressor binding of the first is higher: -21.5% for the first, -25.9% for the second.

Going from `CCn1c(/C=C/c2ccc([N+](=O)[O-])o2)nc2ccccc2c1=O` to `Cc1nc([N+](=O)[O-])c(NCCCO)n1Cc1ccccc1`, the inhibition of corepressor binding falls from 9.98% to -10.6%.

Compared with `O=C(/C=C/c1ccc(F)cc1)NC(=S)NNC(=O)c1cccnc1`, `O=S(=O)(Nc1ccc(Oc2ncccn2)c(Cl)c1)c1ccc(F)cc1` is higher in inhibition of corepressor binding: -36.2% for the first, -0.77% for the second.

Compared with `CC1=C(C(=O)Nc2ccccc2)C(c2cccs2)C(C#N)=C(SCC#N)N1` (stereo not drawn), `CCCN(CC(=O)Nc1ccc(C(N)=O)cc1)CC(=O)Nc1ccccc1C` is higher in inhibition of corepressor binding: -12.8% for the first, 12.9% for the second.

Going from `CNS(=O)(=O)c1ccc2c(c1)[nH]c(=S)n2C` to `Cc1ccc(NS(=O)(=O)c2ccc3c(c2)n(C)c(=O)c(=O)n3C)c(C)c1`, the inhibition of corepressor binding rises from 10% to 10.7%.

Going from `Nc1nc(-c2sc3nc4c(cc3c2N)CCCC4)nc(N2CCOCC2)n1` to `CC(C)(C)C(=O)COC(=O)c1cc(S(=O)(=O)N2CCCCC2)ccc1N1CCOCC1`, the inhibition of corepressor binding rises from -56.6% to -9.47%.

First: CCCOC(=O)c1[nH]c2c(c1C)C(=O)CC(c1cccs1)C2 (stereo not drawn)
Second: COC(=O)C1C(=O)c2c([nH]c(C(=O)OCCSC)c2C)CC1C (stereo not drawn)
The inhibition of corepressor binding of the first is higher: 2.46% for the first, -86.8% for the second.

First: Cc1cc(C)c(S(=O)(=O)NCC2CCC(C(=O)NCc3ccc4c(c3)OCO4)CC2)c(C)c1 (stereo not drawn)
Second: COc1ccc(N(C)S(=O)(=O)c2ccc3c(c2)CC(C)N3C(=O)C2CC2)c(OC)c1 (stereo not drawn)
The inhibition of corepressor binding of the first is higher: -8.75% for the first, -11.9% for the second.

Going from `CC(C)C1Nc2c(C(=O)O)cccc2C(Nc2ccccc2C(=O)O)C1(C)C` (stereo not drawn) to `COC(=O)c1ccccc1NC(=O)C1CCN(S(=O)(=O)c2cc(OC)ccc2OC)CC1`, the inhibition of corepressor binding falls from 6.02% to -0.68%.

Going from `COc1ccc(F)cc1S(=O)(=O)N1CCCCC1` to `COc1ccc(NC(=O)C2=NNC(=O)CC2)cc1S(=O)(=O)N1CCCCC1`, the inhibition of corepressor binding falls from 4.16% to -7.29%.

First: Cc1ccc(F)cc1NC(=O)CSCc1c(C)noc1C
Second: Cc1ccc(C)c(NC(=O)COC(=O)c2nn(C)c(=O)c3ccccc23)c1
The inhibition of corepressor binding of the first is lower: -16.1% for the first, 8.19% for the second.

Going from `O=C(CN1CCN(S(=O)(=O)c2ccc(Br)cc2)CC1)Nc1ccccc1C(=O)c1ccccc1` to `Cc1ccc(S(=O)(=O)N2CCN(Cc3cccc(C)c3O)CC2)cc1`, the inhibition of corepressor binding rises from 3.01% to 4.5%.

Going from `CCCCC[C@@H]1C=C(C(=O)OCC)[C@H](c2ccccc2)N1S(=O)(=O)c1ccc(C)cc1` to `CCCCC[C@@H]1C=C(C(=O)O)[C@H](c2ccc(C#N)cc2)N1S(=O)(=O)c1ccc(C)cc1`, the inhibition of corepressor binding falls from 16.2% to -8.3%.

Compared with `O=C(NCc1ccccc1)C(=O)NCC1OCCN1S(=O)(=O)c1ccc(Br)cc1` (stereo not drawn), `O=C(CN(CC1CCCO1)C(=O)CNS(=O)(=O)c1ccccc1)NCc1ccccc1` (stereo not drawn) is lower in inhibition of corepressor binding: 10.3% for the first, -7.79% for the second.

First: O=C(C1CCC1)N1CCc2cc(S(=O)(=O)NCc3cccnc3)ccc21
Second: Cn1c(=O)oc2cc(S(=O)(=O)N3CCC(C(=O)Nc4ccc(OC(F)(F)F)cc4)CC3)ccc21
The inhibition of corepressor binding of the first is higher: 10% for the first, -16.6% for the second.

Compared with `COc1ccc(S(=O)(=O)n2nc(C)c(S(=O)(=O)N3CCOCC3)c2C)cc1`, `COc1ccc(S(=O)(=O)N2CCN(c3ncnc4c(-c5ccccc5)nsc34)CC2)cc1` is higher in inhibition of corepressor binding: -29.6% for the first, -27.3% for the second.

First: Cc1cc(C)c(C)c(S(=O)(=O)Nc2cccnc2)c1C
Second: COc1ccc(S(=O)(=O)Nc2cccnc2)c(Cl)c1Cl
The inhibition of corepressor binding of the first is lower: -21.1% for the first, -20.2% for the second.

First: CN(CCc1cnn(C)c1)Cc1cn(C)nc1-c1ccccc1F
Second: O=C(CCc1nnc2ccc(NCCCN3CCCC3=O)nn12)NCc1ccccc1Cl
The inhibition of corepressor binding of the first is lower: -12.1% for the first, 8.39% for the second.

First: CC1(C)O[C@@H]2CC3C4C[C@H](F)C5=CC(=O)C=CC5(C)C4C(O)CC3(C)[C@]2(C(=O)CO)O1 (stereo partly drawn)
Second: Cc1ccc(C(=O)OC2=CC(=O)CC(C)(C)C2)cc1
The inhibition of corepressor binding of the first is higher: 7.42% for the first, -13.1% for the second.

Compared with `CCC1CCCCN1C(=O)CSc1nc(C)cc(C)n1` (stereo not drawn), `CCOC(=O)C1CCCN(C(=O)c2cc(-c3cccs3)oc2C)CC1` (stereo not drawn) is lower in inhibition of corepressor binding: 7.45% for the first, -1.14% for the second.

Compared with `CS(=O)(=O)N1CCN=C1SCc1ccc(F)cc1`, `Cc1nc(-c2ccc(F)cc2)c(CC(=O)N2CCN(S(=O)(=O)c3ccc(F)cc3)CC2)s1` is higher in inhibition of corepressor binding: -6.15% for the first, -1.49% for the second.

Compared with `COc1cccc(N(CC(=O)NC2CCCC2)C(=O)CCCC(=O)Nc2ccccn2)c1`, `COc1ccc(C(C(=O)NCC2CCCO2)N(C(=O)Cn2nnc3ccccc32)c2ccc(NC(C)=O)cc2)cc1OC` (stereo not drawn) is lower in inhibition of corepressor binding: -5.7% for the first, -35.2% for the second.

First: COc1cc(NS(=O)(=O)c2ccc3ccccc3c2)c2ncccc2c1
Second: CS(=O)(=O)Nc1ccccc1N=C(c1ccccc1)c1ccccc1
The inhibition of corepressor binding of the first is higher: 48% for the first, 7.7% for the second.

Going from `O=C(CSc1ccccn1)N1CCN(S(=O)(=O)c2ccc(Cl)cc2)CC1` to `Cc1ccc(S(=O)(=O)N2CCN(C(=O)Cc3sc(C)nc3-c3ccc(F)cc3)CC2)c(C)c1`, the inhibition of corepressor binding rises from -21.8% to -15.2%.

First: CCOC(=O)C1=NNC2(c3ccc(Cl)cc3)C(=O)N(c3cc(C)cc(C)c3)C(=O)C12 (stereo not drawn)
Second: Cc1ccc(S(=O)(=O)NC(C)C(=O)NCc2ccc(Cl)cc2)cc1 (stereo not drawn)
The inhibition of corepressor binding of the first is higher: 3.14% for the first, -5.53% for the second.

Going from `Cc1cc(C)nc(NC(=O)Nc2ccccc2C(F)(F)F)n1` to `CCOc1ccccc1N1CCN(C(=O)c2ccc3[nH]c(C)c(C)c3c2)CC1`, the inhibition of corepressor binding falls from -48.1% to -57.3%.

First: COc1ccccc1CCCNC(=O)C1CCC(=O)N(CCN2CCOCC2)C1 (stereo not drawn)
Second: C[C@H](CO)N1C[C@H](C)[C@H](CN(C)CC2CC2)Oc2ccc(NC(=O)CCN3CCOCC3)cc2C1=O
The inhibition of corepressor binding of the first is lower: -8.73% for the first, -4.02% for the second.

First: O=C(c1ccco1)N1CCN(CC(=O)N(C2CCCCC2)C2CCS(=O)(=O)C2)CC1 (stereo not drawn)
Second: COC(=O)[C@]12CCCCC=C1N(Cc1ccco1)C(=O)[C@H](CC(=O)NCCCCc1ccccc1)C2
The inhibition of corepressor binding of the first is higher: -15.5% for the first, -23.9% for the second.

Going from `Cc1ccc(S(=O)(=O)N2CCC3(CC2)OCCO3)c(C)c1` to `Cc1ccc([N+](=O)[O-])cc1S(=O)(=O)N1CCCN(C)CC1`, the inhibition of corepressor binding rises from -34.4% to -11.3%.

Compared with `N#CC1=C(N)Oc2[nH]c(=S)[nH]c(=O)c2C12C(=O)Nc1ccccc12` (stereo not drawn), `COCC(=O)N1CCc2ccc(NC(=O)c3ccccc3Cl)cc2C1` is higher in inhibition of corepressor binding: -7.36% for the first, -6.67% for the second.

Compared with `CCCCn1nnnc1C(c1ccccc1)N1CCN(c2ccccc2OC)CC1` (stereo not drawn), `CCCCC(=O)N(c1ccc(OC)cc1)C1C=CS(=O)(=O)C1` (stereo not drawn) is lower in inhibition of corepressor binding: -15.1% for the first, -26% for the second.

Compared with `O=S(=O)(Nc1ccc(-c2ccc(N3CCOCC3)nn2)cc1)c1cc(Cl)ccc1Cl`, `O=C(CC(NCCN1CCOCC1)C(=O)O)Nc1cccc(Cl)c1` (stereo not drawn) is higher in inhibition of corepressor binding: -41.5% for the first, 5.57% for the second.

`CCn1cc(C(=O)N[C@@H](C)C(=O)NCCO)c(=O)c2cc3c(cc21)OCO3` showed an inhibition of corepressor binding of -12.3%.

`CCCOc1ccc(Cc2c(Cl)nc(SC)nc2NC)cc1` was tested, and the inhibition of corepressor binding was 92.3% (active).
With `O=C(/C=C/c1ccc([N+](=O)[O-])o1)NNC(=O)c1ccc(F)cc1` the inhibition of corepressor binding was 101% (active).
With `CCCOC(=O)c1[nH]c2c(c1C)C(=O)CC(c1cc(OC)c(OC)c(OC)c1)C2` (stereo not drawn) the inhibition of corepressor binding was 70.4% (active).
With `Cc1ccc(F)cc1NC(=O)Cc1nn(C)c(=O)c2ccccc12` the inhibition of corepressor binding was 96.1% (active).
With `Cc1ccc(S(=O)(=O)N2[C@@H](c3ccc(Br)cc3)C(C(=O)O)=C[C@H]2CC2CCCC2)cc1` the inhibition of corepressor binding was 77.4% (active).
With `COc1cccc(CNS(=O)(=O)c2ccc3c(c2)CC(C)N3C(=O)C2CCC2)c1` (stereo not drawn) the inhibition of corepressor binding was 87.5% (active).
For `COc1ccccc1Oc1ccc(S(=O)(=O)Nc2cccnc2)cc1`, the inhibition of corepressor binding was 96.3% (active).
In the case of `Cc1ccc(NS(=O)(=O)c2ccc(-c3coc(C)n3)cc2)c(C)c1`, the inhibition of corepressor binding is reported as 73.5% (active).
For `Cc1ccc(S(=O)(=O)Nc2ccc3ncccc3c2)cc1`, the inhibition of corepressor binding was 74.2% (active).
For `CC(C)N=C1CCCC1C(=S)SSC(=S)C1CCCC1=NC(C)C` (stereo not drawn), the inhibition of corepressor binding was 82.3% (active).
In the case of `CN(O)C(=S)c1ccccc1`, the inhibition of corepressor binding is reported as 98.8% (active).
`Cc1ccc(C)c(S(=O)(=O)N2CCN(c3ncnc4sccc34)CC2)c1` was tested, and the inhibition of corepressor binding was 85.8% (active).
With `Cc1ccc(S(=O)(=O)N2CCN(c3ncnc4ccccc34)CC2)cc1` the inhibition of corepressor binding was 89.9% (active).
`Cc1nc(-c2ccc(F)cc2)c(CC(=O)Nc2cc(S(=O)(=O)N3CCCCC3)ccc2C)s1` was tested, and the inhibition of corepressor binding was 82.8% (active).
`CC[C@H]1CN2CCc3cc(OC)c(OC)cc3[C@@H]2C[C@@H]1C[C@H]1NCCc2cc(OC)c(OC)cc21` was tested, and the inhibition of corepressor binding was 104% (active).
In the case of `CCCCCCCCn1c2c(c(=N)c3c1CCC3)CCCC2`, the inhibition of corepressor binding is reported as 92% (active).
For `CCN1/C(=C\c2ccc3ccccc3[n+]2CC)Sc2cc(C)ccc21`, the inhibition of corepressor binding was 89.4% (active).
